{"source": "PubChem BioAssay (EPA / NIEHS)", "note": "Inconclusive results are not listed. Calls of active or inactive are those of the source. How the source made its calls: active means hit-call score of the fitted dose curve at least 0.9, where 1 is the maximum; inconclusive means response in the unintended direction; inactive means score below 0.9."}
{"biological_target": "rat CYP2C13, Cyp2c13 (gene 171521) (UniProt P20814)", "sequence (P20814 whole entry, looked up)": "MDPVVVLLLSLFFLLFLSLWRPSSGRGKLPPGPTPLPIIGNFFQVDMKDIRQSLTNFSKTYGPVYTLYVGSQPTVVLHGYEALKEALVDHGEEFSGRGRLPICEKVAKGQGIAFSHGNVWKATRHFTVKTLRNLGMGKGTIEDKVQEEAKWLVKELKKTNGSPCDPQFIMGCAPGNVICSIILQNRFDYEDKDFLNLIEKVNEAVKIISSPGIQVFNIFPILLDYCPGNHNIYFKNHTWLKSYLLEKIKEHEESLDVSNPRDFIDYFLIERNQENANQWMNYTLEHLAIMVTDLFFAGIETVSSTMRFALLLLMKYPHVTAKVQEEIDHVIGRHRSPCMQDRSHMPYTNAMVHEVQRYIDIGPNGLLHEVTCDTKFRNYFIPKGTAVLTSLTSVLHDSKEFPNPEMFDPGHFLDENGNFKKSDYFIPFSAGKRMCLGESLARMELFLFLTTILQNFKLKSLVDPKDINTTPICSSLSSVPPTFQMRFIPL", "experiment": "NVS_ADME_rCYP2C13: NovaScreen (NVS) CYP450-related Enzyme Activity (ADME) Assay for rat CYP2C13 (AID 2283121)", "method": "NVS_ADME_rCYP2C13 is a biochemical, single-readout assay that uses extracted gene-proteins in a cell-free assay. Measurements were taken 0.75 hour after chemical dosing in a 96-well plate.NVS_ADME_rCYP2C13 is one of one assay component(s) measured or calculated from the NVS_ADME_rCYP2C13 assay. It is designed to make measurements of enzyme activity, a form of enzyme reporter, as detected with fluorescence intensity signals by Fluorescence technology.Data from the assay component NVS_ADME_rCYP2C13 was analyzed into 1 assay endpoint. This assay endpoint, NVS_ADME_rCYP2C13, was analyzed in the positive analysis fitting direction relative to Acetonitrile as the negative control and baseline of activity. Using a type of enzyme reporter, loss-of-signal activity can be used to understand changes in the enzymatic activity as they relate to the gene Cyp2c13. Furthermore, this assay endpoint can be referred to as a primary readout, because this assay has produced multiple assay endpoints where this one serves a enzymatic activity function. To generalize the intended target to other relatable targets, this assay endpoint is annotated to the cyp intended target family, where the subfamily is xenobiotic metabolism.\nBinding assays used specific radioligands (tritiated, iodinated) with non-radioactive competitive displacement ligands in agonist or antagonist protocols (as indicated) and various reference compounds and inhibitors to titrate specific binding to receptors and transporters. Most enzyme assays (CYPs, kinases, phosphatases, proteases, HDACs) used recombinant protein and specific substrates (fluorescence mostly, some colorimetric and radioactive) and inhibitors, followed by a biochemical separation of substrate and product. All assays for the biochemical HTS were initially run in duplicate at a single concentration (10 uM for CYP450 assays and 25 uM for all others). […] Each assay was run with positive and negative controls, and concurrent controls on every plate. The follow-up (secondary) screen tested active chemical-pairs in concentration series, as well as a few additional assays not tested in the primary screen, some selected negative inactives, and several cases re-run in the concentration series for confirmatory purposes."}
{"smiles": "COP(=S)(OC)Oc1ccc([N+](=O)[O-])cc1", "AC50": "6.55 µM (active)"}
{"smiles": "CCOC1Oc2ccc(OS(C)(=O)=O)cc2C1(C)C", "note": "(stereo unspecified)", "AC50": "7.5 µM (active)"}
{"smiles": "O=C(Nc1ccccc1)Nc1cnns1", "outcome": "inactive"}
{"smiles": "CCCN(CCOc1c(Cl)cc(Cl)cc1Cl)C(=O)n1ccnc1", "AC50": "0.191 µM (active)"}
{"smiles": "CC(C)(C)C(O)/C(=C\\c1ccc(Cl)cc1Cl)n1cncn1", "note": "(stereo unspecified)", "AC50": "0.281 µM (active)"}
{"smiles": "CC(C)(C)C(O)C(Oc1ccc(Cl)cc1)n1cncn1", "note": "(stereo unspecified)", "AC50": "1.3 µM (active)"}
{"smiles": "CCC(C)Nc1c([N+](=O)[O-])cc(C(C)(C)C)cc1[N+](=O)[O-]", "note": "(stereo unspecified)", "outcome": "inactive"}
{"smiles": "CCC(C)(NC(=O)c1cc(Cl)c(C)c(Cl)c1)C(=O)CCl", "note": "(stereo unspecified)", "outcome": "inactive"}
{"smiles": "CC[C@H](C)[C@H]1O[C@]2(C=C[C@@H]1C)C[C@@H]1C[C@@H](C/C=C(\\C)[C@@H](O[C@H]3C[C@H](OC)[C@@H](O[C@H]4C[C@H](OC)[C@@H](O)[C@H](C)O4)[C@H](C)O3)[C@@H](C)/C=C/C=C3\\CO[C@@H]4[C@H](O)C(C)=C[C@@H](C(=O)O1)[C@]34O)O2", "note": "(tested in a mixture with another compound)", "AC50": "10 µM (active)"}
{"smiles": "C#CCN1C(=O)COc2cc(F)c(N3C(=O)C4=C(CCCC4)C3=O)cc21", "AC50": "0.992 µM (active)"}
{"smiles": "Oc1ccc(Cl)cc1Cc1ccccc1", "AC50": "6.35 µM (active)"}
